# Reference: the supplement of paper PMC10037445
# In all, about 2,900 compounds were measured (“NF-kB SEAP reporter activity, fold change vs agonist alone”: median about 0.99, highest 2% from about 2.6 on). Many of the other results were omitted from the sample, so the highest values are more common in it than they were.
# What was measured:
# [1] = tested on: RAW-Dual; experiment: NF-kB SEAP reporter activity, fold change vs agonist alone; cytotoxicity flag (confluency mask): not cytotoxic; higher = enhanced NF-kB activity
# In short: (§1)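 RAW-Dual macrophages were seeded in DMEM at 50,000 cells/well in 384-well plates, given 50 nL of library stock by pin tool, and given a PRR agonist 1 h later. Plates were held at 37 °C, 5% CO2 for 20 hours, after which supernatant was read for IRF by QuantiLuc luminescence and for NF-κB by QuantiBlue absorbance at 620 nm. Reporter activity is expressed as fold change over wells that received agonist alone. A well was called cytotoxic when IncuCyte confluency fell below 70% of agonist controls in both mask sets.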
# [2] = tested on: RAW-Dual; experiment: NF-kB SEAP reporter activity, fold change vs agonist alone; higher = enhanced NF-kB activity; details: library stock concentration (final ~1000-fold dilution): 10 mM
# In short: as §1
# [3] = tested on: RAW-Dual; experiment: NF-kB SEAP reporter activity, fold change vs agonist alone; cytotoxicity flag (confluency mask): cytotoxic (confluency <70% of control); higher = enhanced NF-kB activity
# In short: as §1
# [4] = agonist: ODN 1826 (TLR9) 0.5 ug/mL
# [5] = agonist: Pam2CSK4 (TLR2/6) 0.1 ug/mL
# [6] = agonist: Pam3CSK4 (TLR2/1) 0.1 ug/mL
# [7] = cytotoxicity flag (confluency mask): not cytotoxic, agonist: Imiquimod (TLR7) […]
# [8] = cytotoxicity flag (confluency mask): not cytotoxic, agonist: MPLA (TLR4) […]
# [9] = cytotoxicity flag (confluency mask): cytotoxic (confluency <70% of control), agonist: Imiquimod (TLR7) […]
# [10] = cytotoxicity flag (confluency mask): cytotoxic (confluency <70% of control), agonist: MPLA (TLR4) […]
smiles,measurement,setting,value
COc1cc(C(=O)N(CCCc2ccccc2)Cc2ccc(CC(=O)O)cc2)cc(OC)c1C (library stock concentration (final ~1000-fold dilution): 10 mM),NF-kB SEAP reporter activity,[1]; agonist: LPS (TLR4) 0.1 ug/mL,1.19
same,NF-kB SEAP reporter activity,[1]; [4],0.976
same,NF-kB SEAP reporter activity,[1]; [5],0.823
same,NF-kB SEAP reporter activity,[1]; [6],0.908
O=C(NO)c1ccc(CC(=O)N(CCO)c2ccccc2)cc1 (library stock concentration (final ~1000-fold dilution): 10 mM),NF-kB SEAP reporter activity,[1]; agonist: LPS (TLR4) 0.1 ug/mL,1.94
same,NF-kB SEAP reporter activity,[1]; [4],1.74
same,NF-kB SEAP reporter activity,[1]; [5],0.801
same,NF-kB SEAP reporter activity,[1]; [6],1.21
COc1cc(C(=O)N(CCCc2ccccc2)Cc2ccc(CC(=O)O)cc2)cc(OC)c1C,NF-kB SEAP reporter activity,[2]; [7],1.1
same,NF-kB SEAP reporter activity,[2]; [8],1.11
CC(C)CNc1ccnc(NCc2csc(-c3ccccc3)n2)n1.Cl,NF-kB SEAP reporter activity,[2]; [9],1.85
same,NF-kB SEAP reporter activity,[2]; [10],1.47
CC(C)CNc1ccnc(NCc2csc(-c3ccccc3)n2)n1.Cl (library stock concentration (final ~1000-fold dilution): 10 mM),NF-kB SEAP reporter activity,[3]; agonist: LPS (TLR4) 0.1 ug/mL,1.62
same,NF-kB SEAP reporter activity,[3]; [4],0.221
same,NF-kB SEAP reporter activity,[3]; [5],0.625
same,NF-kB SEAP reporter activity,[3]; [6],0.446
Nc1ccn(C2OC(CO)C(O)C2(F)F)c(=O)n1 (configuration not stated) (library stock concentration (final ~1000-fold dilution): 10 mM),NF-kB SEAP reporter activity,[3]; agonist: LPS (TLR4) 0.1 ug/mL,0.91
same,NF-kB SEAP reporter activity,[3]; [4],1.88
same,NF-kB SEAP reporter activity,[3]; [5],1.18
same,NF-kB SEAP reporter activity,[3]; [6],1.05
Nc1ccn(C2OC(CO)C(O)C2(F)F)c(=O)n1 (configuration not stated),NF-kB SEAP reporter activity,[2]; [9],2.14
same,NF-kB SEAP reporter activity,[2]; [10],1.35
CCCCCCOC(=O)c1cc(O)c(=O)c2c(O)c(O)c(OC)cc2c1 (library stock concentration (final ~1000-fold dilution): 10 mM),NF-kB SEAP reporter activity,[1]; agonist: LPS (TLR4) 0.1 ug/mL,0.614
same,NF-kB SEAP reporter activity,[1]; [4],0.459
same,NF-kB SEAP reporter activity,[1]; [5],0.599
same,NF-kB SEAP reporter activity,[1]; [6],0.895
CCCCCCOC(=O)c1cc(O)c(=O)c2c(O)c(O)c(OC)cc2c1,NF-kB SEAP reporter activity,[2]; [7],1.2
same,NF-kB SEAP reporter activity,[2]; [8],0.857
NC(=O)c1cccc2nc(-c3ccc(C4CCCN4)cc3F)[nH]c12 (configuration not stated) (library stock concentration (final ~1000-fold dilution): 10 mM),NF-kB SEAP reporter activity,[1]; agonist: LPS (TLR4) 0.1 ug/mL,0.553
same,NF-kB SEAP reporter activity,[1]; [4],0.198
same,NF-kB SEAP reporter activity,[1]; [5],1.03
same,NF-kB SEAP reporter activity,[1]; [6],1
NC(=O)c1cccc2nc(-c3ccc(C4CCCN4)cc3F)[nH]c12 (configuration not stated),NF-kB SEAP reporter activity,[2]; [7],1.14
same,NF-kB SEAP reporter activity,[2]; [8],0.748
COC(=O)CC(O)(CCCC(C)(C)O)C(=O)OC1C(OC)=CC23CCCN2CCc2cc4c(cc2C13)OCO4 (configuration not stated) (library stock concentration (final ~1000-fold dilution): 10 mM),NF-kB SEAP reporter activity,[3]; agonist: LPS (TLR4) 0.1 ug/mL,0.397
same,NF-kB SEAP reporter activity,[3]; [4],0.169
same,NF-kB SEAP reporter activity,[3]; [5],0.0771
same,NF-kB SEAP reporter activity,[3]; [6],0.133
COC(=O)CC(O)(CCCC(C)(C)O)C(=O)OC1C(OC)=CC23CCCN2CCc2cc4c(cc2C13)OCO4 (configuration not stated),NF-kB SEAP reporter activity,[2]; [9],0.141
same,NF-kB SEAP reporter activity,[2]; [10],0.255
Cc1ccc(C(=O)N(CCCN)C(c2oc3cc(Cl)ccc3c(=O)c2Cc2ccccc2)C(C)C)cc1.Cl (configuration not stated) (library stock concentration (final ~1000-fold dilution): 10 mM),NF-kB SEAP reporter activity,[1]; agonist: LPS (TLR4) 0.1 ug/mL,0.189
same,NF-kB SEAP reporter activity,[1]; [4],0.953
same,NF-kB SEAP reporter activity,[1]; [5],0.344
same,NF-kB SEAP reporter activity,[1]; [6],0.73
Cc1ccc(C(=O)N(CCCN)C(c2oc3cc(Cl)ccc3c(=O)c2Cc2ccccc2)C(C)C)cc1.Cl (configuration not stated),NF-kB SEAP reporter activity,[2]; [7],0.905
same,NF-kB SEAP reporter activity,[2]; [8],1.03
Oc1cc(CNC(=S)/C=C/c2cc(O)c(O)c(Br)c2)cc(O)c1O (library stock concentration (final ~1000-fold dilution): 10 mM),NF-kB SEAP reporter activity,[1]; agonist: LPS (TLR4) 0.1 ug/mL,3.51
same,NF-kB SEAP reporter activity,[1]; [4],2.77
same,NF-kB SEAP reporter activity,[1]; [5],1.67
same,NF-kB SEAP reporter activity,[1]; [6],0.821
Oc1cc(CNC(=S)/C=C/c2cc(O)c(O)c(Br)c2)cc(O)c1O,NF-kB SEAP reporter activity,[2]; [7],1.78
same,NF-kB SEAP reporter activity,[2]; [8],2.29
